Results: article PMC7862700, “An all-to-all approach to the identification of sequence-specific readers for epigenetic DNA modifications on cytosine”

Key:
Assay in all cases: DAPPL (digital affinity profiling via proximity ligation, sequencing); 10 mM Tris-HCl pH 7.5, 50 mM NaCl, 1 mM DTT, 4% glycerol, room temperature, 30 min; GST-TFs on glutathione beads, 16-mer random dsDNA library, 0.1% formaldehyde crosslink after washing; high values mean tight binding
FEV = target: T1, FEV (Homo sapiens, UniProt Q99581 1-238); conditions: protein: recombinant; tags: N-terminal GST; dsDNA, one strand shown
T1 sequence: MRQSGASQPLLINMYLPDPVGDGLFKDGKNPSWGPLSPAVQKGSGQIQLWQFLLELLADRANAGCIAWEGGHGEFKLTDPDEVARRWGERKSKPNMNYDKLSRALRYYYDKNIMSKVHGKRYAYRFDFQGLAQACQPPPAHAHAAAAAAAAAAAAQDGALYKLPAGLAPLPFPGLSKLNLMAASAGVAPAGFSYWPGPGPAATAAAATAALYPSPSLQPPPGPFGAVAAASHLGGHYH
Outline: (§1)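 Human transcription factors carrying a GST fusion were produced in yeast, bound to glutathione beads, tagged with DNA barcodes and pooled together with a tag-only sample. Each pool was held with 200 nmole of a random double-stranded 16-mer DNA library in Tris/NaCl/DTT/glycerol buffer for 30 min at room temperature, then washed, crosslinked in 0.1% formaldehyde, proximity-ligated with BsaI/T4 ligase (1 h, 37 °C), PCR-amplified and sequenced on an Illumina NextSeq500. Binding signal is the read frequency of each hexamer for a given factor divided by its frequency in the tag-only sample.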

ETV5 = ETV5 (Homo sapiens, UniProt P41161 1-510); conditions: protein: recombinant; tags: N-terminal GST; dsDNA, one strand shown
ETV5, sequence (P41161 whole entry): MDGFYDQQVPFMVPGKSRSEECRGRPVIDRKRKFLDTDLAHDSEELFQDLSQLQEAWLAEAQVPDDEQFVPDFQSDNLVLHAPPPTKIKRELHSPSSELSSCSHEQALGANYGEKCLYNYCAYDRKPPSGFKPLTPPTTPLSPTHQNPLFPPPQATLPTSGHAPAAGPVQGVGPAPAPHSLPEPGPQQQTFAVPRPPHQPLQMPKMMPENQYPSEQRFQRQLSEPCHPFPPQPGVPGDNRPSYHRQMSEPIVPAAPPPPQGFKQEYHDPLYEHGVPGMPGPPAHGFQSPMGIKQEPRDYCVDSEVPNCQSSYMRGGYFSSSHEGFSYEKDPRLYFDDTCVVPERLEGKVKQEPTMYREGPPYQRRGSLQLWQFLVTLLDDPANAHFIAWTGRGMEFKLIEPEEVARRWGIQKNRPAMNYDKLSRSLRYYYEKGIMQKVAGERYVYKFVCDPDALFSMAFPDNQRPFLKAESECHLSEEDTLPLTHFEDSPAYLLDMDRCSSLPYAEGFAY
Outline: as §1

HSF1 = HSF1 (Homo sapiens, UniProt Q00613 1-529); conditions: protein: recombinant; tags: N-terminal GST; chain copies: 3; dsDNA, one strand shown
HSF1, sequence (Q00613 whole entry): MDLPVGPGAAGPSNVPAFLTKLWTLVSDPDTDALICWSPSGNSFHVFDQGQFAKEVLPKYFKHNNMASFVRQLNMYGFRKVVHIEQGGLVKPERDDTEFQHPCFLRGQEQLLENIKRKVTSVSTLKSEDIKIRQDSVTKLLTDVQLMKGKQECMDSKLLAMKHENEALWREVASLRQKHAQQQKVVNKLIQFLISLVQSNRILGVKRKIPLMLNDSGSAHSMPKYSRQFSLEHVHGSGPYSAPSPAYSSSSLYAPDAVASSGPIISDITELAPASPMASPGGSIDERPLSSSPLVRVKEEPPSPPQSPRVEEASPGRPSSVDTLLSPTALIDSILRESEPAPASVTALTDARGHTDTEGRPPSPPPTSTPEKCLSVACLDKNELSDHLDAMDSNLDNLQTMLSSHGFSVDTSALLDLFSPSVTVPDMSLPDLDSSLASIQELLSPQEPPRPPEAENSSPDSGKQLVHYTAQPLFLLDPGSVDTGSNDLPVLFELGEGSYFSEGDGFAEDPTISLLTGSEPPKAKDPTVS
Outline: as §1

SPIC = target: T2, SPIC (Homo sapiens, UniProt Q8N5J4 1-248); conditions: protein: recombinant; tags: N-terminal GST; dsDNA, one strand shown
T2 sequence: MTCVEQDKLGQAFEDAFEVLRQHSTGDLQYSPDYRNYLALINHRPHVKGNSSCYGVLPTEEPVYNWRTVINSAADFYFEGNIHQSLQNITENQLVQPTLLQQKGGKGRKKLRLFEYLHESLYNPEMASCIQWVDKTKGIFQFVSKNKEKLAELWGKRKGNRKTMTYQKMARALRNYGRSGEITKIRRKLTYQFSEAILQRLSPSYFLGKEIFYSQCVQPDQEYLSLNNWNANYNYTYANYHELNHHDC
Outline: as §1

ELF4 = ELF4 (Homo sapiens, UniProt Q99607 1-663); conditions: protein: recombinant; tags: N-terminal GST; dsDNA, one strand shown
ELF4, sequence (Q99607 whole entry): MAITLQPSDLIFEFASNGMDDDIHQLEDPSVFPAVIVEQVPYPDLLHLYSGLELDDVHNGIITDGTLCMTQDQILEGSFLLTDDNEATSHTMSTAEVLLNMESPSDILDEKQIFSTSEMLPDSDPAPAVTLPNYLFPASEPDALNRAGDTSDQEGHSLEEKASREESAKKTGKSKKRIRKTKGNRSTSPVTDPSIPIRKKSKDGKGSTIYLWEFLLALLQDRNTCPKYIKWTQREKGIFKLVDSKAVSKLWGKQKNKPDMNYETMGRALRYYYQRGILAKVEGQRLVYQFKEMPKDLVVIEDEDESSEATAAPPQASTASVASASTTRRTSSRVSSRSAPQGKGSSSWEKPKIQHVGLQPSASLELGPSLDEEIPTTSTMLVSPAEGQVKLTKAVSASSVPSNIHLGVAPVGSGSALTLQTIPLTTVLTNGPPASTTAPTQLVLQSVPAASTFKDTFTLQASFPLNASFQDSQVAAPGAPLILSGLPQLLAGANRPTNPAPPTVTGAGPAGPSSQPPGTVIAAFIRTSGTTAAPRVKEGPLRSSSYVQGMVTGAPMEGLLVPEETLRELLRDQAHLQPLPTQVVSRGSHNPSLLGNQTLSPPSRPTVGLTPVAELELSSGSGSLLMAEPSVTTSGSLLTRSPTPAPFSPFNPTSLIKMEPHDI
Outline: as §1

ELK4 = target: T3, ELK4 (Homo sapiens, UniProt P28324-2 1-405); conditions: protein: recombinant; tags: N-terminal GST; dsDNA, one strand shown
T3 sequence: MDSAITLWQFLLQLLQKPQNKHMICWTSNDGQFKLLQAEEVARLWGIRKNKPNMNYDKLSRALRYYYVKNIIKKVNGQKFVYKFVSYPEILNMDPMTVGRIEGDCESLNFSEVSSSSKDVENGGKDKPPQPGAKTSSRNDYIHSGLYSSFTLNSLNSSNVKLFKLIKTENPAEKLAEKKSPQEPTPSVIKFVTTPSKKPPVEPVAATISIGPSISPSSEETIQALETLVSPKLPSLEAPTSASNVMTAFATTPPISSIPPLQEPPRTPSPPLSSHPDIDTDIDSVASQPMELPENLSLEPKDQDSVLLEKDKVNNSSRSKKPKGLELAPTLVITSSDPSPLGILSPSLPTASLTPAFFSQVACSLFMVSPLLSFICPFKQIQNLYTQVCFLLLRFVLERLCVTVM
Outline: as §1

ETV2 = target: T4, ETV2 (Homo sapiens, UniProt O00321 1-342); conditions: protein: recombinant; tags: N-terminal GST; dsDNA, one strand shown
T4 sequence: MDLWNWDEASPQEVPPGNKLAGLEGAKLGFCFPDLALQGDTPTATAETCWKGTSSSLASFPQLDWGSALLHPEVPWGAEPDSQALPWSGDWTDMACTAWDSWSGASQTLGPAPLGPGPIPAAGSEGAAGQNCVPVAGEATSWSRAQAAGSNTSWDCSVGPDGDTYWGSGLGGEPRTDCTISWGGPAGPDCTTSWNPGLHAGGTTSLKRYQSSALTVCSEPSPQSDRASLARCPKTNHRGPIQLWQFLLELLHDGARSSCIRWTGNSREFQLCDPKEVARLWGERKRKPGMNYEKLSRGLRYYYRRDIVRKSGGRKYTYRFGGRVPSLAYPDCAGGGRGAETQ
Outline: as §1

ELF3 = target: T5, ELF3 (Homo sapiens, UniProt P78545 1-371); conditions: protein: recombinant; tags: N-terminal GST; dsDNA, one strand shown
T5 sequence: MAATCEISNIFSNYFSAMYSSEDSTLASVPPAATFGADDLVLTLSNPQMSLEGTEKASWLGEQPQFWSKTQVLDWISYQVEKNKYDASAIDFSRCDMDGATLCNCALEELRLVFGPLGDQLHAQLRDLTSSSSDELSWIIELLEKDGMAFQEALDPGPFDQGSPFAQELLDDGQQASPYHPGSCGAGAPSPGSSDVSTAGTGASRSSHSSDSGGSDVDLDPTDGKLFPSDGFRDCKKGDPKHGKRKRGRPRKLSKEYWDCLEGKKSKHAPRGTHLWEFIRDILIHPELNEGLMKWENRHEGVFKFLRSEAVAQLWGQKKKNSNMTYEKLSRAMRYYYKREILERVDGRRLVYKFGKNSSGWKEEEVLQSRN
Outline: as §1

CRX = CRX (Homo sapiens, UniProt O43186 1-299); conditions: protein: recombinant; tags: N-terminal GST; dsDNA, one strand shown
CRX, sequence (O43186 whole entry): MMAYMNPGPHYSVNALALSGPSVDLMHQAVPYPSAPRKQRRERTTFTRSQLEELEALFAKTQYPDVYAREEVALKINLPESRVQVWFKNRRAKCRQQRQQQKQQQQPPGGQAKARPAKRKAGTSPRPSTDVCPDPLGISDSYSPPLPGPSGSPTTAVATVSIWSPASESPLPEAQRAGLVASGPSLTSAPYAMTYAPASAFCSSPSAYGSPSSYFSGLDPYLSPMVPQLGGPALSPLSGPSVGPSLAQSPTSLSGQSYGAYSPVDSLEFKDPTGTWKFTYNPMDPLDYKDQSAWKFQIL
Outline: as §1

CTATCT
binding signal (FEV): 1.34 fold enrichment (6-mer frequency, TF over GST control)
binding signal (ETV5): 1.22 fold enrichment (6-mer frequency, TF over GST control)
binding signal (HSF1): 1.4 fold enrichment (6-mer frequency, TF over GST control)
binding signal (SPIC): 1.34 fold enrichment (6-mer frequency, TF over GST control)
binding signal (ELF4): 1.34 fold enrichment (6-mer frequency, TF over GST control)
binding signal (ELK4): 1.15 fold enrichment (6-mer frequency, TF over GST control)
binding signal (ETV2): 1.39 fold enrichment (6-mer frequency, TF over GST control)
binding signal (ELF3): 1.29 fold enrichment (6-mer frequency, TF over GST control)
binding signal (CRX): 1.4 fold enrichment (6-mer frequency, TF over GST control)
